Among the data in PubChem BioAssay are z-score and composite z-score values, retold here.

Structures are written as SMILES. The source made the active and inactive calls.

The nature of assay [1]: E. coli DRC41 culture turbidity changes, primary screen, E. coli filamentation inducer project, strain DRC41, OD650, 48 h (AID 1152).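 Also: E. coli MC1000 strain DRC41 lacking acrAB efflux pump and sulA.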 The following applies: E. coli DRC41 (acrAB sulA), higher = more signal, called active from +8 up or from −8 down.
Assay [2] in a line: small-molecule binders of probe aLefty1, primary screen, biochemical, small-molecule microarray, 635/667 nm fluorescence (AID 1153).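 Also: score merges spot fluorescence with signal-to-noise ratio from the scanned slide images.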 To be noted: higher = more signal.
Assay [3] is described as follows: modulators of S6 phosphorylation in cells, primary screen, cell-based, A549, cytoblot, luminescence, serum-stimulated (AID 1158).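 Also: serum-stimulated A549 lung adenocarcinoma cells; signal is phosphorylated S6 detected by cytoblot immunostaining with HRP secondary.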 To be noted: A549 phospho-S6 cytoblot, 5 h, higher = more signal.
The target of assay [4] is NADPH oxidase 2 (Homo sapiens) (UniProt P04839). Briefly: NOX2-dependent H2O2 signal modulators, primary screen, NOX inhibitor project, cell-based, HEK293-NOX2, PMA-stimulated, Amplex Red fluorescence (AID 1159). Also: test concentration not given here. To be noted: 45 min, higher = more signal, called active from +8 up or from −8 down.
In assay [5] the target is NADPH oxidase 4 (Homo sapiens) (UniProt Q9NPH5). Briefly: NOX4-dependent H2O2 signal modulators, primary screen, NOX inhibitor project, cell-based, HEK293-NOX4, tetracycline-induced, Amplex Red fluorescence (AID 1160). To be noted: 45 min, higher = more signal, called active from +8 up or from −8 down.
Assay [6] concerns the target NADPH oxidase 5 (Homo sapiens) (UniProt Q96PH1). Briefly: NOX5-dependent H2O2 signal modulators, primary screen, NOX inhibitor project, cell-based, HEK293-NOX5, Amplex Red fluorescence (AID 1161). To be noted: HEK293-NOX5, ionomycin, 45 min, higher = more signal.
The nature of assay [7]: PSAC antagonists in infected red cells, primary screen, cell-based, P. falciparum Indochina, OD700, 1 h (AID 1154). The following applies: P. falciparum Indochina infected RBC osmotic lysis, higher = more signal, called active from +8 up or from −8 down.
A short description of assay [8]: PSAC antagonists in infected red cells, primary screen, cell-based, P. falciparum Indochina, OD700, 2 h (AID 1155).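 Also: lysis reports solute entry through the parasite surface anion channel PSAC; channel blockers reduce lysis of infected cells.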 The following applies: P. falciparum Indochina infected erythrocytes, osmotic lysis OD700; higher = more signal, called active from +8 up or from −8 down.
Assay [9] is described as follows: osmotic lysis modulators in infected erythrocytes, primary screen, PSAC antagonist project, cell-based, P. falciparum Indochina, OD700, 3 h (AID 1156). To be noted: higher = more signal, called active from +8 up or from −8 down.
A short description of assay [10]: PSAC antagonists in infected red cells, primary screen, cell-based, P. falciparum Indochina, OD700, 18 h (AID 1157). The following applies: P. falciparum Indochina infected erythrocytes, osmotic lysis OD700, 18 h; higher = more signal, called active from +8 up or from −8 down.

Chain of NADPH oxidase 4 (Homo sapiens) (Q9NPH5 whole entry, looked up): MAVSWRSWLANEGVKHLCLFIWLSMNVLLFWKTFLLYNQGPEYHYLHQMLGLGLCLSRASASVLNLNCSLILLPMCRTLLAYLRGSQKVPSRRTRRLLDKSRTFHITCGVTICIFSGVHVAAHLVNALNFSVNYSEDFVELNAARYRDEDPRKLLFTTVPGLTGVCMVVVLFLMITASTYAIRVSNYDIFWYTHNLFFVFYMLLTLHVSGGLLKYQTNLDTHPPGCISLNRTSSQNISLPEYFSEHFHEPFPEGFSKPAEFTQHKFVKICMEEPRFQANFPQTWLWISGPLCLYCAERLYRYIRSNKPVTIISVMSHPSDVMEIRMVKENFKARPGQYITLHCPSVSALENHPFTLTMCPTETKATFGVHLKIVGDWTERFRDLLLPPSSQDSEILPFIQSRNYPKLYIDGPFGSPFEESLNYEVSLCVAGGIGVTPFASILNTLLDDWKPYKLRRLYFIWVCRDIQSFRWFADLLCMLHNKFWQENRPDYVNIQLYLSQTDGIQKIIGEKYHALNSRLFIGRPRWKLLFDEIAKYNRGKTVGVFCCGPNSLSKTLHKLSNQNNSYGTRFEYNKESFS
Chain of NADPH oxidase 2 (Homo sapiens) (P04839 whole entry, looked up): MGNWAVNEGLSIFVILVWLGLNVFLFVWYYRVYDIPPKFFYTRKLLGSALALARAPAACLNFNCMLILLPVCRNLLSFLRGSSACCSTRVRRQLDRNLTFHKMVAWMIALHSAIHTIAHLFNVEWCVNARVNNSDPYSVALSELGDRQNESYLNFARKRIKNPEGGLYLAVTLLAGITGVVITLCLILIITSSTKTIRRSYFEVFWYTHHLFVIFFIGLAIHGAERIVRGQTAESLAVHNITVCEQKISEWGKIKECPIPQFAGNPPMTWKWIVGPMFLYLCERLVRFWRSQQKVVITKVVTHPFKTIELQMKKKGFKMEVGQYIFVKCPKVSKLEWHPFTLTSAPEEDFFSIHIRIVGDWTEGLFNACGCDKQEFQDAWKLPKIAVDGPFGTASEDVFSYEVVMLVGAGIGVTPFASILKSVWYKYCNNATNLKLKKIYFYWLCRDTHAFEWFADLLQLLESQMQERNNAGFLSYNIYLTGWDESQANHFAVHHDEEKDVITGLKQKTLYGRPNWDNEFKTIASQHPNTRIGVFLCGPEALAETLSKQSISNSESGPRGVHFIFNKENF
Chain of NADPH oxidase 5 (Homo sapiens) (Q96PH1 whole entry, looked up): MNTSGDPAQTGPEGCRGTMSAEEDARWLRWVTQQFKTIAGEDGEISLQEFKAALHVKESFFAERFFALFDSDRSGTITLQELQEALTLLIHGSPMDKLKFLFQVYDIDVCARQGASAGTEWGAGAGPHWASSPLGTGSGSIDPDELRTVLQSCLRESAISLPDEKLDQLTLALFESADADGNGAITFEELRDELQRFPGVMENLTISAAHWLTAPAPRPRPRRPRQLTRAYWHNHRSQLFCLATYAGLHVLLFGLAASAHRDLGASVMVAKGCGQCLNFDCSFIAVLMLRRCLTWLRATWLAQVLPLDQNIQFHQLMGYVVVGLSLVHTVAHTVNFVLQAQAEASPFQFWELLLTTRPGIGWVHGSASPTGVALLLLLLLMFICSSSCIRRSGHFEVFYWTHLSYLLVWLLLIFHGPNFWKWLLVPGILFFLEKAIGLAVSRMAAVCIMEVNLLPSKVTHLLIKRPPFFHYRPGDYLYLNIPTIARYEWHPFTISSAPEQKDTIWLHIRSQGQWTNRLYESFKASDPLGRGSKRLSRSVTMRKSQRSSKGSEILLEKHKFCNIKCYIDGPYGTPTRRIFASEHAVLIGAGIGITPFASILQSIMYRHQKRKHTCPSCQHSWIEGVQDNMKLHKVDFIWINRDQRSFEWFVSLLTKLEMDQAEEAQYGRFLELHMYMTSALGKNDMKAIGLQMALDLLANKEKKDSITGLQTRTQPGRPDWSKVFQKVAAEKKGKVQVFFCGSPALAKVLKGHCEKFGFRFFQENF

For the molecule `C#CCCCON=C1C[C@@H](O)[C@@H](O)[C@@H]2[C@@H]3C(=O)N(Cc4ccc5c(c4)OCO5)C(=O)[C@@H]3CC[C@@H]12`, the z-score in assay [1] is 0.741 (inactive); in assay [3], -0.0259; in assay [4], 0.192 (inactive); in [5], 0.773 (inactive); in assay [6] it was -0.019. In assay [2], this molecule showed a composite z-score of 0.137.
In the case of `COC(=O)C1=CC(c2ccc(CO)cc2)=CC(C2CC2)N(Cc2sc3ccccc3c2Cl)C=C1C(=O)OC` (stereo unspecified), the z-score in assay [1] is -0.248 (inactive); in [7] it was 13.7 (active); in assay [8], 0.815 (inactive); in assay [9] it was -0.994 (inactive); in assay [10] it was -1.07 (inactive); in assay [3], 0.983. The z-score in assay [4] is -0.872 (inactive); in assay [5], -0.189 (inactive); in assay [6], -0.0786. In assay [2], this molecule displayed a composite z-score of 0.385.
On to `C#C[C@H](O[Si](C#Cc1ccccc1)(C(C)C)C(C)C)c1ccccc1`, for which the z-score in assay [1] was -0.0719 (inactive); in assay [7], 0.876 (inactive); in assay [8], 0.924 (inactive); in [9], -1.54 (inactive); in [10], 0.234 (inactive); in assay [3] it was -0.801. The z-score was 0.146 (inactive) in assay [4], -0.779 (inactive) in assay [5] and -2.37 in assay [6]. In [2], this molecule gave a composite z-score of 0.22.
With `C[N+](C)(C)CCCCNC(=O)[C@H]1C[C@H]2C(=O)NCC(=O)N2[C@H]1c1cccc(OCCO)c1`, the z-score in assay [1] is -0.184 (inactive); in assay [7] it was 2.81 (inactive); in assay [8], -0.0646 (inactive); in assay [9], -2.28 (inactive); in assay [10], -0.0179 (inactive); in assay [3] it was 0.0455. Also, the results for the z-score in [4], in assay [5] and in assay [6] were -1.21 (inactive), 0.0245 (inactive) and 0.259, respectively. Further, the composite z-score in assay [2] was found to be 0.223.
Regarding `COc1ccc(-c2cc3c(c(-c4ccccc4)n2)[Si](C(C)C)(C(C)C)O[C@H]3c2ccccc2)cn1`, the z-score in assay [1] is -1.27 (inactive); in assay [7], 1.71 (inactive); in assay [8], 0.489 (inactive); in [9] it was -0.479 (inactive); in assay [10], -0.183 (inactive); in assay [3] it was -0.442. The z-score in [4] is 0.601 (inactive); in [5], 0.451 (inactive); in assay [6] it was 0.929. Besides, in [2], the composite z-score was -0.147.
Turning to `CCCN1C(=O)[C@@]2(CCS(=O)(=O)c3ccccc3)N=C(c3ccc(OCCCO)cc3)O[C@H]2c2ccccc21`, the z-score in assay [1] was 0.33 (inactive); in assay [7], 34.1 (active); in assay [8], 32.4 (active); in [9], 1.93 (inactive); in [10] it was 3.19 (inactive); in assay [3] it was 0.43. The z-score in assay [4] is -2.38 (inactive); in assay [5], -0.683 (inactive); in [6], -1.74. Moreover, the composite z-score in assay [2] was found to be 0.498.
Regarding `CCOC(=O)C[C@H]1[C@H](OC(=O)c2ccccc2-c2ccccc2)[C@@H](NC(=O)c2ccc(-c3ccccc3)cc2)c2cc(OCCCO)ccc2N1C(=O)Cc1ccc(OC)cc1`, the z-score is -0.866 (inactive) in [1]; 17.3 (active) in assay [7]; 2.83 (inactive) in assay [8]; -0.405 (inactive) in assay [9]; 0.575 (inactive) in [10]; 0.111 in [3]. Further, the z-score in assay [4] is 0.155 (inactive); in assay [5] it was 1.22 (inactive); in assay [6], 1.21. In assay [2], this molecule gave a composite z-score of -0.147.
As to `COc1ccc(NN2C(C(O)c3cc(OC)c(OC)c(OC)c3)C=CC3C(=O)N(C4CCCCC4)C(=O)C32)cc1` (stereo unspecified), the z-score in assay [1] is -0.413 (inactive); in assay [7], 11.5 (active); in assay [8] it was 1.74 (inactive); in [9], 0.752 (inactive); in assay [10], 0.558 (inactive); in [3], -0.241. Moreover, the z-score was -1.55 (inactive) in assay [4], -1.85 (inactive) in assay [5] and -2.67 in assay [6]. For the same molecule, the composite z-score in assay [2] stood at 0.06.
As to `Cc1ccc(S[C@]2(C(=O)NCCN3CCOCC3)CC(=O)N(C3Cc4ccccc4C3)[C@@H]2c2ccc(CO)cc2I)cc1`, the z-score in [1] is 1.86 (inactive); in assay [7], 6.65 (inactive); in assay [8] it was -0.0443 (inactive); in assay [9], 0.591 (inactive); in assay [10], -0.926 (inactive); in [3], 1.22. Moreover, the z-score in assay [4] was 2.05 (inactive); in [5], -1.59 (inactive); in assay [6], 1.33. This molecule also had a composite z-score in [2] of 0.392.
For `CC(=O)NCCCC[C@@H]1NC(=O)[C@H]2C[C@@H](C(=O)NCCCCCCN(C)C)[C@@H](c3ccc(O)cc3)N2C1=O`, the z-score was -0.233 (inactive) in assay [1]; 1.32 (inactive) in assay [7]; 0.461 (inactive) in assay [8]; 1.92 (inactive) in [9]; 0.0071 (inactive) in assay [10]; 0.144 in [3]. For the same molecule, the figures for the z-score in assay [4], in assay [5] and in [6] were -0.768 (inactive), -1.51 (inactive) and -0.479, respectively. In addition, in assay [2], the composite z-score stood at 0.538.
For `COCCOC(=O)N1C(=O)[C@@]2(c3cc(C#CCCO)ccc31)[C@H](C(=O)N1CCCCCCC1)[C@H]1C(=O)O[C@H](c3ccccc3)[C@H](c3ccccc3)N1[C@@H]2c1ccc(O)cc1`, the z-score was 3.86 (inactive) in [1]; 1.06 (inactive) in assay [7]; -0.755 (inactive) in assay [8]; -0.0793 (inactive) in assay [9]; -1.32 (inactive) in assay [10]; 5.3 in [3]. Also, the z-score in assay [4] is 1.7 (inactive); in assay [5], 0.807 (inactive); in assay [6] it was 1.67. The molecule further displayed a composite z-score in assay [2] of 1.6.
`C=C(C(=O)CC[C@H](OC(=O)c1ccccc1-c1ccccc1C(=O)O)c1ccc(CO)o1)C(C)C`: the z-score was -0.748 (inactive) in [1]; 2.22 (inactive) in assay [7]; 0.36 (inactive) in assay [8]; 1.19 (inactive) in assay [9]; 0.233 (inactive) in assay [10]; 0.124 in [3]. Moreover, the z-score in assay [4] is -0.162 (inactive); in assay [5] it was -0.621 (inactive); in assay [6], -0.867. For the same molecule, the composite z-score in assay [2] came out at 0.0026.
